PubChem BioAssay AID1159580 (chemical genetic matrix, 2015)
Several values for one entry are separate records, joined by “and”; a condition that tells them apart may be missing. Equal entries are not always repeated. Out of some 5,500 compounds screened, about 2,000 (36%) were called active. About 18% were inconclusive and are not listed. Rule as the data show it: active = normalized growth mostly below about 0.91 (no sharp cut-off); inconclusive = no clear call, values can overlap the other calls; inactive = mostly above about 0.92. The list shows a part of the results.

Assay: chemical genetic growth profiling, strain panel (AID 1159580);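 also: tested at 20 µM; growth read once vehicle control cultures reached saturation at 30 °C; 1 = growth at the plate median or of vehicle wells; lower values mean less growth of the strain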
Conditions: S. cerevisiae deletion strains, growth OD

Measured: normalized growth

C=C1C(C2(C)C=CC(=O)C(C)(C)C2CC(=O)OC)CC[C@@]2(C)[C@H](c3ccoc3)OC(=O)C3OC132 (stereo not given in full)
inactive: locus YAL021C, strain ccr4, stronger effect = lower value 1.02 | locus YAL026C, strain drs2, stronger effect = lower value 0.97 | locus YAL030W, strain snc1, stronger effect = lower value 0.996 | locus YBL061C, strain skt5, stronger effect = lower value 0.988 | locus YBR009C, strain hhf1, stronger effect = lower value 1 | locus YBR021W, strain FUR4, stronger effect = lower value 1.03 | locus YBR023C, strain chs3, stronger effect = lower value 1 | locus YBR171W, strain sec66, stronger effect = lower value 0.954 | locus YBR229C, strain ROT2, stronger effect = lower value 0.957 | locus YBR231C, strain swc5, stronger effect = lower value 0.976 | locus YBR279W, strain paf1, stronger effect = lower value 0.999 | locus YCL011C, strain gbp2, stronger effect = lower value 1 | locus YCL016C, strain dcc1, stronger effect = lower value 1.03 | locus YCL029C, strain bik1, stronger effect = lower value 0.977 | locus YCL061C, strain MRC1, stronger effect = lower value 0.997 | locus YCL069W, strain vba3, stronger effect = lower value 0.986 | locus YCR088W, strain abp1, stronger effect = lower value 0.991 | locus YDL005C, strain med2, stronger effect = lower value 0.997 | locus YDL035C, strain GPR1, stronger effect = lower value 0.978 | locus YDL040C, strain nat1, stronger effect = lower value 0.992 | locus YDL074C, strain BRE1, stronger effect = lower value 0.969 | locus YDL101C, strain DUN1, stronger effect = lower value 0.987 | locus YDL185W, strain tfp1, stronger effect = lower value 0.956 | locus YDL192W, strain arf1, stronger effect = lower value 0.985 | locus YDR001C, strain nth1, stronger effect = lower value 0.992 | locus YDR069C, strain doa4, stronger effect = lower value 0.966 | locus YDR101C, strain arx1, stronger effect = lower value 0.97 | locus YDR137W, strain rgp1, stronger effect = lower value 0.976 | locus YDR159W, strain sac3, stronger effect = lower value 0.962 | locus YDR162C, strain NBP2, stronger effect = lower value 0.982 | locus YDR195W, strain ref2 0.976 | locus YDR297W, strain sur2, stronger effect = lower value 0.996 | locus YDR318W, strain mcm21, stronger effect = lower value 0.99 | locus YDR334W, strain swr1, stronger effect = lower value 0.966 | locus YDR335W, strain msn5, stronger effect = lower value 1 | locus YDR388W, stronger effect = lower value 0.977 | locus YDR392W, strain spt3, stronger effect = lower value 0.942 | locus YDR502C, strain sam2, stronger effect = lower value 0.979 | locus YEL003W, strain gim4, stronger effect = lower value 0.983 | locus YEL037C, strain rad23, stronger effect = lower value 0.989 | locus YEL061C, strain CIN8 (second series), stronger effect = lower value 0.982 | locus YEL061C, strain CIN8, stronger effect = lower value 0.995 | locus YER015W, strain faa2, stronger effect = lower value 0.996 | locus YER016W, strain bim1, stronger effect = lower value 0.989 | locus YER110C, stronger effect = lower value 0.981 | locus YER111C, strain swi4, stronger effect = lower value 0.972 | locus YER155C, strain BEM2 (second series), stronger effect = lower value 1.01 | locus YER155C, strain BEM2, stronger effect = lower value 0.995 | locus YER167W, strain BCK2, stronger effect = lower value 0.985 | locus YFR010W, strain ubp6, stronger effect = lower value 0.971 | locus YGL078C, strain dbp3, stronger effect = lower value 0.978 | locus YGL086W, strain mad1, stronger effect = lower value 1.01 | locus YGL167C, strain pmr1, stronger effect = lower value 0.989 | locus YGL173C, strain kem1, stronger effect = lower value 0.968 | locus YGL227W, strain vid30, stronger effect = lower value 0.999 | locus YGL240W, strain doc1, stronger effect = lower value 0.999 | locus YGL248W, strain PDE1, stronger effect = lower value 0.995 | locus YGR135W, strain pre9, stronger effect = lower value 1.02 | locus YGR229C, strain SMI1, stronger effect = lower value 0.998 | locus YGR252W, strain gcn5, stronger effect = lower value 0.984 | locus YHR013C, strain ard1, stronger effect = lower value 0.993 | locus YHR027C, strain rpn1, stronger effect = lower value 0.972 | locus YHR030C, strain SLT2, stronger effect = lower value 0.991 and 0.976 | locus YHR079C, strain IRE1 (second series), stronger effect = lower value 0.975 | locus YHR079C, strain IRE1, stronger effect = lower value 0.978 | locus YHR094C, strain hxt1, stronger effect = lower value 0.976 | locus YHR129C, strain ARP1, stronger effect = lower value 0.992 | locus YHR142W, strain chs7, stronger effect = lower value 1.02 | locus YHR200W, strain rpn10, stronger effect = lower value 0.968 | locus YIL066C, strain RNR3, stronger effect = lower value 0.974 | locus YIL073C, strain SPO22, stronger effect = lower value 0.994 | locus YIL125W, strain kgd1, stronger effect = lower value 0.978 | locus YIR030C, strain dcg1, stronger effect = lower value 0.977 | locus YJL092W, strain hpr5, stronger effect = lower value 0.973 | locus YJL095W, strain BCK1 (second series), stronger effect = lower value 0.979 | locus YJL095W, strain BCK1, stronger effect = lower value 1 and 0.987 | locus YJL115W, strain asf1, stronger effect = lower value 0.98 | locus YJL129C, strain trk1, stronger effect = lower value 0.961 | locus YJL134W, strain LCB3, stronger effect = lower value 0.983 | locus YJL154C, strain vps35, stronger effect = lower value 1.01 | locus YJL164C, strain tpk1, stronger effect = lower value 1.03 | locus YJL166W, strain qcr8, stronger effect = lower value 1 | locus YJL168C, strain set2, stronger effect = lower value 0.994 | locus YJL187C, strain SWE1 (second series), stronger effect = lower value 0.989 | locus YJR066W, strain TOR1, stronger effect = lower value 0.932 | locus YJR075W, strain HOC1, stronger effect = lower value 0.98 | locus YKL009W, strain mrt4, stronger effect = lower value 0.986 | locus YKL068W, stronger effect = lower value 0.989 | locus YKL085W, strain MDH1 (second series), stronger effect = lower value 1 | locus YKL085W, strain MDH1, stronger effect = lower value 1 | locus YKL160W, strain elf1, stronger effect = lower value 1.05 | locus YKR001C, strain vps1, stronger effect = lower value 0.992 | locus YKR026C, strain gcn3, stronger effect = lower value 0.981 | locus YKR091W, strain srl3, stronger effect = lower value 0.996 | locus YLL001W, strain dnm1, stronger effect = lower value 0.967 | locus YLL026W, stronger effect = lower value 0.984 | locus YLL041C, strain sdh2, stronger effect = lower value 0.975 | locus YLR027C, strain aat2, stronger effect = lower value 0.978 | locus YLR039C, strain RIC1, stronger effect = lower value 0.92 | locus YLR058C, strain SHM2, stronger effect = lower value 0.979 | locus YLR102C, strain apc9, stronger effect = lower value 0.983 | locus YLR113W, strain HOG1, stronger effect = lower value 0.991 | locus YLR221C, strain rsa3, stronger effect = lower value 0.978 | locus YLR258W, strain gsy2, stronger effect = lower value 1.02 | locus YLR262C, strain YPT6 (second series), stronger effect = lower value 0.983 | locus YLR262C, strain YPT6, stronger effect = lower value 0.933 | locus YLR268W, strain sec22, stronger effect = lower value 0.959 | locus YLR320W, strain mms22, stronger effect = lower value 1 | locus YLR342W, strain FKS1, stronger effect = lower value 0.993 | locus YLR357W, strain rsc2, stronger effect = lower value 0.978 | locus YLR370C, strain arc18, stronger effect = lower value 0.963 | locus YLR371W, strain rom2, stronger effect = lower value 0.972 | locus YLR384C, strain iki3, stronger effect = lower value 1 | locus YLR418C, strain cdc73, stronger effect = lower value 0.994 | locus YML016C, strain PPZ1, stronger effect = lower value 0.978 | locus YML032C, strain rad52, stronger effect = lower value 0.965 | locus YML120C, strain ndi1, stronger effect = lower value 1.02 | locus YML124C, strain tub3, stronger effect = lower value 0.988 | locus YMR058W, strain fet3, stronger effect = lower value 0.994 | locus YMR078C, strain ctf18, stronger effect = lower value 0.961 | locus YMR125W, strain sto1, stronger effect = lower value 0.992 | locus YMR129W, stronger effect = lower value 0.99 | locus YMR205C, strain PFK2, stronger effect = lower value 1 | locus YMR223W, strain ubp8, stronger effect = lower value 0.993 | locus YMR231W, strain pep5, stronger effect = lower value 0.973 | locus YMR263W, strain SAP30, stronger effect = lower value 0.972 | locus YMR307W, strain GAS1, stronger effect = lower value 1.16 | locus YNL067W, strain RPL9B, stronger effect = lower value 0.992 | locus YNL071W, strain lat1, stronger effect = lower value 0.999 | locus YNL153C, strain GIM3, stronger effect = lower value 0.982 | locus YNL183C, strain NPR1, stronger effect = lower value 0.968 | locus YNL209W, strain ssb2, stronger effect = lower value 1 | locus YNL233W, strain BNI4, stronger effect = lower value 1.02 | locus YNL248C, strain rpa49, stronger effect = lower value 0.938 | locus YNL250W, strain rad50, stronger effect = lower value 0.972 | locus YNL271C, strain bni1, stronger effect = lower value 0.976 | locus YNL298W, strain CLA4, stronger effect = lower value 0.976 | locus YNL307C, strain MCK1, stronger effect = lower value 0.982 | locus YNL322C, strain KRE1 (second series), stronger effect = lower value 0.992 | locus YNR049C, strain mso1, stronger effect = lower value 0.988 | locus YNR052C, strain pop2, stronger effect = lower value 0.984 | locus YOL012C, strain htz1 1.19 | locus YOL147C, strain pex11, stronger effect = lower value 0.979 | locus YOR001W, strain rrp6, stronger effect = lower value 0.936 | locus YOR061W, strain CKA2, stronger effect = lower value 0.956 | locus YOR069W, strain VPS5, stronger effect = lower value 0.994 | locus YOR070C, strain gyp1, stronger effect = lower value 0.993 | locus YOR080W, strain dia2, stronger effect = lower value 0.976 | locus YOR083W, strain WHI5, stronger effect = lower value 1.06 | locus YOR106W, strain vam3, stronger effect = lower value 1.06 | locus YOR136W, strain idh2, stronger effect = lower value 0.976 | locus YOR144C, strain elg1, stronger effect = lower value 0.98 | locus YOR184W, strain ser1, stronger effect = lower value 0.953 | locus YOR231W, strain MKK1, stronger effect = lower value 0.996 | locus YOR265W, strain rbl2, stronger effect = lower value 0.991 | locus YOR270C, strain vph1, stronger effect = lower value 0.87 | locus YOR290C, strain snf2, stronger effect = lower value 1.05 | locus YOR316C, strain cot1, stronger effect = lower value 0.981 | locus YPL051W, strain arl3, stronger effect = lower value 0.959 | locus YPL078C, strain atp4, stronger effect = lower value 1.05 | locus YPL106C, strain sse1, stronger effect = lower value 1.04 | locus YPL240C, strain hsp82, stronger effect = lower value 0.976 | locus YPL241C, strain CIN2, stronger effect = lower value 0.986 | locus YPL256C, strain CLN2, stronger effect = lower value 0.995 | locus YPR119W, strain clb2, stronger effect = lower value 0.98 | locus YPR141C, strain kar3, stronger effect = lower value 0.985 | locus YPR163C, strain tif3, stronger effect = lower value 0.983 | locus YPR167C, strain met16, stronger effect = lower value 0.983 | strain wtn01, stronger effect = lower value 0.956
active: locus YGL253W, strain hxk2, stronger effect = lower value 0.91
